# Measurements from PubChem BioAssay AID602399 (Sanford-Burnham Center for Chemical Genomics, 2012).
# Among all 360,000 compounds or so, about 2,800 (0.78%) were called active. No stated cut-off is given here; in the data, active means inhibition above about 26%; inactive means the rest. The full list was thinned out, with actives kept by preference.
# System: Nicotinate-nucleotide adenylyltransferase NadD (Staphylococcus aureus N315)
# Assay: inhibitors of S. aureus NadD, primary screen, biochemical, colorimetric, uHTS (AID 602399)
# Conditions: purified NadD enzyme, colorimetric absorbance read-out; at 20 µM; hits give high values
row,SMILES,inhibition
1,CCN1C(=O)NC(=O)C2(CCCC2)C1=O,1.24% (inactive)
2,Clc1ccc2nc3c(c(-c4ccccc4)c2c1)CNCC3,-4.51% (inactive)
3,Cc1cccc(N2C(=O)NC(=O)/C(=C\c3cnn(-c4ccccc4)c3)C2=O)c1,31.6% (active)
4,CCCCCn1c(=O)c(C(=O)NCc2ccccc2)c(O)c2ccccc21,1.88% (inactive)
5,CCCCCn1c(=O)c(C(=O)Nc2c(C)n(C)n(-c3ccccc3)c2=O)c(O)c2ccccc21,29.9% (active)
6,COC(=O)CN1C(=O)C2(C(C(=O)OC)=C(N)Oc3ccccc32)C2=C1CC(C)(C)CC2=O (stereo not given),-11.2% (inactive)
7,CCCCn1c(=O)c(C(=O)Nc2ccccc2Cl)c(O)c2ccccc21,-7.15% (inactive)
8,c1cc2c(cc1C1OCC3C(c4ccc5c(c4)OCO5)OCC13)OCO2 (stereo not given),1.25% (inactive)
9,COC1=C[C@@H]2[C@@H]3Cc4ccc(OC)c(O)c4[C@]2(CCN3C)CC1=O,3.24% (inactive)
10,O=c1[nH]c(CN2CC=C(c3ccccc3)CC2)nc2scc(-c3cccs3)c12,29.6% (active)
11,Cc1cccc(NC(=O)N2CC3CC(C2)c2cccc(=O)n2C3)c1 (stereo not given),-1.21% (inactive)
12,CCOC(=O)c1c(C)c(C(=O)N2CCC3(CC2)OCCO3)c(C)n1CC,-2.05% (inactive)
13,CC1=CC(=Cc2sc3ccccc3[n+]2C)C=C(C)O1,1.49% (inactive)
14,COC(=O)C1=C(c2cc3ccccc3o2)C[C@@H]2CC[C@H]1N2C(=O)NC1CCCCC1,0.201% (inactive)
15,O=C(Cn1c(=O)n(CC2CS2)c2ccccc21)N1CCCCC1 (stereo not given),-1.82% (inactive)
16,O=C1NC(=O)N(Cc2ccco2)C(=O)/C1=C\c1ccc(-c2ccc(F)cc2)o1,38.2% (active)
17,COCc1cc(OC(=O)N(C)C)nc(-c2ccc(C)c(Cl)c2)n1,-4.84% (inactive)
18,COC1C(O)C(C)OC(OC2CCC3(C=O)C(CCC4C3CCC3(C)C(C5=CC(=O)OC5)CCC43O)C2)C1O (stereo not given),-4.34% (inactive)
19,CC1(C)C(c2ccccc2)=NC(c2cccnc2)=[N+]1[O-],-1.36% (inactive)
20,COc1cccc(-c2nc3ccc(N4CCN(C)CC4)cc3[nH]2)c1,-5.51% (inactive)
